# Measurements from the supplement of paper PMC10849652.
# Of roughly 7,900 targets only a part is listed; those with a hit were picked by preference. About 0.6% of all pairs of compound and target were hits.
# Columns and labels:
# Experiment in all cases: log2 fold change, soluble protein after heating vs DMSO (PISA); higher = thermal stabilisation; K562 cells, 10 uM, 30 min; active = over 0.2 and 3.5 SD of the protein, either way, in both replicates (recomputed)
# [1] = compound: CC[C@@H]1C(=O)N(C)c2cnc(Nc3ccc(C(=O)NC4CCN(C)CC4)cc3OC)nc2N1C1CCCC1
# How it was run: (§1)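 Values are thermal stability changes relative to control samples and are taken from duplicates. They are stated as log2 fold changes. Before quantification by TMTpro 16plex LC-MS/MS with equalised channel sums, K562 cells at 2×10^6 cells/mL were treated with 10 μM compound for 30 min, heated in aliquots for 3 min across 48°C-58°C, pooled, extracted in PBS with 0.5% NP-40 at 4°C, and centrifuged at 21,000xg for 90 min to give the soluble supernatant.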
# volasertib = compound: CC[C@@H]1C(=O)N(C)c2cnc(Nc3ccc(C(=O)N[C@H]4CC[C@H](N5CCN(CC6CC6)CC5)CC4)cc3OC)nc2N1C(C)C [volasertib]
# How it was run: as §1
# [2] = compound: CC[C@H](C)N1C=C(C2=C(C=C(C=C21)C3=CN=C(C=C3)N4CCNCC4)C(=O)NCC5=C(C=C(NC5=O)C)C)C
# How it was run: as §1
# epoxomicin = compound: CC[C@H](C)[C@@H](C(=O)N[C@@H]([C@@H](C)O)C(=O)N[C@@H](CC(C)C)C(=O)[C@]1(CO1)C)NC(=O)[C@H]([C@@H](C)CC)N(C)C(=O)C [epoxomicin]
# How it was run: as §1
# [3] = compound: CCn1c(C(=O)N(C2CC2)C2CC2)cc2c3c(ncn3C)c(Nc3cc(C)n(C)n3)nc21
# How it was run: as §1
# [4] = compound: CCn1cc(-c2ccnc3[nH]c(-c4cccc(CN(C)C)c4)cc23)c(-c2ccc(NC(=O)N(C)C)cc2)n1
# How it was run: as §1
# [5] = compound: CN(C)CC(=O)Nc1ccc2[nH]c(=O)c3ccccc3c2c1
# How it was run: as §1
# rosiglitazone = compound: CN(CCOC1=CC=C(C=C1)C[C@H]2C(=O)NC(=O)S2)C3=CC=CC=N3 (racemic) [rosiglitazone]
# How it was run: as §1
# [6] = compound: CN1C2=C(C3=C1C(=O)N(N=C3)CC4=CC(=CC=C4)N)SC(=C2)S(=O)C
# How it was run: as §1
# [7] = compound: CN1CCC(CNc2ccc3ncc(-c4cccc(OC(F)(F)F)c4)n3n2)CC1
# How it was run: as §1
# Chain of UniProt P60602 (P60602 whole entry, looked up): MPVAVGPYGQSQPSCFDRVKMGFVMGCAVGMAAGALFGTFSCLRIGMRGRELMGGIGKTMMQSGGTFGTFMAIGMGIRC
# Chain of UniProt O94979 (O94979 whole entry, looked up): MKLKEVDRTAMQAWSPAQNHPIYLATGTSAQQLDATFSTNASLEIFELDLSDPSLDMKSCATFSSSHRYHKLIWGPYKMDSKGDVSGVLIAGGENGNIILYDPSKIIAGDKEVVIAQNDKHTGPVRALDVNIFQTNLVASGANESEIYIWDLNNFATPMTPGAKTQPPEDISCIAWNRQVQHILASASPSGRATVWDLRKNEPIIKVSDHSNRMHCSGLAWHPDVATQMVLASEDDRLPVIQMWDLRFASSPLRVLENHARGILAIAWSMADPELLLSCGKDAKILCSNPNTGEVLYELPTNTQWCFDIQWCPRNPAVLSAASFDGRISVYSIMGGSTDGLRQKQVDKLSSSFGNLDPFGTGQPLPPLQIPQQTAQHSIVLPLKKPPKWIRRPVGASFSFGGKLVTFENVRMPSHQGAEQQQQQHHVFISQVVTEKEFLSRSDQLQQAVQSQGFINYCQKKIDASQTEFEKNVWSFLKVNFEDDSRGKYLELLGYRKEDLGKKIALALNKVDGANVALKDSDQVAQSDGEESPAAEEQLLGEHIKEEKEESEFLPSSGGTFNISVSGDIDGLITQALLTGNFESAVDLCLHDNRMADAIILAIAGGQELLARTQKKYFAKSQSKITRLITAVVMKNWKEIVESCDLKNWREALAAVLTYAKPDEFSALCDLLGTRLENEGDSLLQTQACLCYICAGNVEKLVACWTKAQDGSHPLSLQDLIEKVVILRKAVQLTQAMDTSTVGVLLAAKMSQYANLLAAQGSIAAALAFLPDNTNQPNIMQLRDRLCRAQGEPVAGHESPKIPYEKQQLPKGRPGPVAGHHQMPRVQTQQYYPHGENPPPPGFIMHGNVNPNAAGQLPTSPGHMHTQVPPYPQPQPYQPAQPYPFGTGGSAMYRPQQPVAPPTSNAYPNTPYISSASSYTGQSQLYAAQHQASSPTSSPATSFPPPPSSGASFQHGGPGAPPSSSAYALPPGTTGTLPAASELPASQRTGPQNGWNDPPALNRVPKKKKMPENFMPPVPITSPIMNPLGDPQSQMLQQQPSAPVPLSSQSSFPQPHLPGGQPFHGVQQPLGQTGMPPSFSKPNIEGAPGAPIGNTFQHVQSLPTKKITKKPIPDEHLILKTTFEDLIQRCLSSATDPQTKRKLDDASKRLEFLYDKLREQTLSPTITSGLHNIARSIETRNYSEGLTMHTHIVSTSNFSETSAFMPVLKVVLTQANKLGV
# Chain of UniProt Q8TDY2 (Q8TDY2 whole entry, looked up): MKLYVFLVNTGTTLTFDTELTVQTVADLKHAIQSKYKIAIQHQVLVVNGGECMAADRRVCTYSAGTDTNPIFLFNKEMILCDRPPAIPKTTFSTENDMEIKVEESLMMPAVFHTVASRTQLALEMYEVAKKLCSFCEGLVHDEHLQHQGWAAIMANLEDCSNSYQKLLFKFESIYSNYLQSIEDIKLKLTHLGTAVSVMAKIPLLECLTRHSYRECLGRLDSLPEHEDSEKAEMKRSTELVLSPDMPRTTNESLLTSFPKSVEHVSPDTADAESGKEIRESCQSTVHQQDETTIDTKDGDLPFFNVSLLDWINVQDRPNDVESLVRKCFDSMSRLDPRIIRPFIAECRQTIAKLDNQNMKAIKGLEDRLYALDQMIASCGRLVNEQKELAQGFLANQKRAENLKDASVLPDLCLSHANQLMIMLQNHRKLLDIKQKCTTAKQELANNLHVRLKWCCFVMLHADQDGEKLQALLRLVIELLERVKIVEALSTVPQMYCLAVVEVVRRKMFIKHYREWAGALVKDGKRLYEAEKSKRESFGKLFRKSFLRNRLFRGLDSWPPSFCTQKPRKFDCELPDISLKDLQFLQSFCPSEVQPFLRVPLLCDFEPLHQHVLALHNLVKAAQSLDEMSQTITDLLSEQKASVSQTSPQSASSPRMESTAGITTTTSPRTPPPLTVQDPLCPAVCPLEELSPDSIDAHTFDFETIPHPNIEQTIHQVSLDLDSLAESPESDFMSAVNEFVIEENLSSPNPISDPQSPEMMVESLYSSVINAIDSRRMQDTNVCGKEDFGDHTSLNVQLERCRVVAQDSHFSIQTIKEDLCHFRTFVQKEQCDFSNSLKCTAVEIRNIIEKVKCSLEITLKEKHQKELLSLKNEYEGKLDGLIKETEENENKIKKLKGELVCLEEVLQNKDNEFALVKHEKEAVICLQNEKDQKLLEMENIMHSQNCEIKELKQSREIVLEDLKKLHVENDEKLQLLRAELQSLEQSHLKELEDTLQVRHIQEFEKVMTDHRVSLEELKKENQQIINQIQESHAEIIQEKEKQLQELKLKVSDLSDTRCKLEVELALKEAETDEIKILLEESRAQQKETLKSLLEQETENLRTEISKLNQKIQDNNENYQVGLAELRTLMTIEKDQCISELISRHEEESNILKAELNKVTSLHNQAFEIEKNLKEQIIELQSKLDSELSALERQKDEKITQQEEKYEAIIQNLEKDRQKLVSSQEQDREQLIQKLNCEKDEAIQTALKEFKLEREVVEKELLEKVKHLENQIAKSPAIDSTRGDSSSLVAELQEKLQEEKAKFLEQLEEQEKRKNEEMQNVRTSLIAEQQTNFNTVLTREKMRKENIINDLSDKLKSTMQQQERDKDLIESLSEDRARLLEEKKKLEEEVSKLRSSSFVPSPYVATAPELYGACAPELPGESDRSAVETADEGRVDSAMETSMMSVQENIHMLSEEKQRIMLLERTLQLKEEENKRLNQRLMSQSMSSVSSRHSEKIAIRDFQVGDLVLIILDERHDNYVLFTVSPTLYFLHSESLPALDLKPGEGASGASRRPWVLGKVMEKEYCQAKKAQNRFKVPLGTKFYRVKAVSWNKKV
# Chain of UniProt Q99496 (Q99496 whole entry, looked up): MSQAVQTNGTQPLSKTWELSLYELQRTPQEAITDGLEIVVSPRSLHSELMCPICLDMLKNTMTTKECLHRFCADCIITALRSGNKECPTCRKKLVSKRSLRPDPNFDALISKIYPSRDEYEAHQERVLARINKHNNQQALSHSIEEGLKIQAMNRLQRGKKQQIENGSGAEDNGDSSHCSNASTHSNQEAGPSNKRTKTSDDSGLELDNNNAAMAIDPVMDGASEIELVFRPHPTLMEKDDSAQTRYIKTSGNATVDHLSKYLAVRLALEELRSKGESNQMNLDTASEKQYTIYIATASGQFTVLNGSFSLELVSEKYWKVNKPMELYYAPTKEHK
# Chain of UniProt Q5VTB9 (Q5VTB9 whole entry, looked up): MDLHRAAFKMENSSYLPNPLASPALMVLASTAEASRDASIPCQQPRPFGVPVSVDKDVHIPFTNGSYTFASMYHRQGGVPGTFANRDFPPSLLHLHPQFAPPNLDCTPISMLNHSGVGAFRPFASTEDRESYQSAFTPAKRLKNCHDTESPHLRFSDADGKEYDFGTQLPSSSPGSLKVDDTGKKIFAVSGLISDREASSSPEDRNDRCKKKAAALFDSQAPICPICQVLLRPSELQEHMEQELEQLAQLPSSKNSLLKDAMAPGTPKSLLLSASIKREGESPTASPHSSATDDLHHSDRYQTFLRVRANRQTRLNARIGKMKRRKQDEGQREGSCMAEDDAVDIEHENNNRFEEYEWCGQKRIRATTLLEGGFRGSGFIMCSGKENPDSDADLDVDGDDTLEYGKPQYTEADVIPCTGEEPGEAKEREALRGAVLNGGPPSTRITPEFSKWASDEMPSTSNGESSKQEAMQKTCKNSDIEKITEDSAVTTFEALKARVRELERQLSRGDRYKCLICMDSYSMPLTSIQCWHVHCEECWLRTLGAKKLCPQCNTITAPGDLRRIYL
# Chain of UniProt Q9HB40 (Q9HB40 whole entry, looked up): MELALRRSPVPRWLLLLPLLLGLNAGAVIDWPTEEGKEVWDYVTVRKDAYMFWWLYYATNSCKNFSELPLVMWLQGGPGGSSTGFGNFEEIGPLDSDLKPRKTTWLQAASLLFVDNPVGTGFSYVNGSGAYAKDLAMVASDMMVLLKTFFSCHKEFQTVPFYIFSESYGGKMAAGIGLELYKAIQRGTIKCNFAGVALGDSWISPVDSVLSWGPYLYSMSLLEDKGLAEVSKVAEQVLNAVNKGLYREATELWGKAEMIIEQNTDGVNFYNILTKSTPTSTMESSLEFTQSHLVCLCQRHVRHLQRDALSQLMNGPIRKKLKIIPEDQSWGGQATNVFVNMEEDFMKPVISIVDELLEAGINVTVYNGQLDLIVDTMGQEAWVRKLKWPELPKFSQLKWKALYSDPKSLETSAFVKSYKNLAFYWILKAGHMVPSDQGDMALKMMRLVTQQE
# Chain of UniProt P41440 (P41440 whole entry, looked up): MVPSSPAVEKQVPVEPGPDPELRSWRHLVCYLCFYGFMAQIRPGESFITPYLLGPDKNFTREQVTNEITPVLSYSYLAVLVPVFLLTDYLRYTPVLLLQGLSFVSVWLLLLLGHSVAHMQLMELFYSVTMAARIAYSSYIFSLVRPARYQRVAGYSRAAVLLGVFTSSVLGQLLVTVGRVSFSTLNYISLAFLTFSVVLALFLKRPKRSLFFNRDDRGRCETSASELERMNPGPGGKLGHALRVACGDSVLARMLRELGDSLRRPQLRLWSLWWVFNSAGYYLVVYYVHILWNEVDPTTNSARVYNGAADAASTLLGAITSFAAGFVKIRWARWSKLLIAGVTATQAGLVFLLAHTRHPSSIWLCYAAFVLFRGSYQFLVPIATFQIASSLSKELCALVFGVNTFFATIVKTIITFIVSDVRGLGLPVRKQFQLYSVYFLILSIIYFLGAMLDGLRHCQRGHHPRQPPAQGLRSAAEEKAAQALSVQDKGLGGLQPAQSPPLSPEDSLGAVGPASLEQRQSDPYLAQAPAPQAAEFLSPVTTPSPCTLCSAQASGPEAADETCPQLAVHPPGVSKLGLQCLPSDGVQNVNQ
# Chain of UniProt Q5VUM1 (Q5VUM1 whole entry, looked up): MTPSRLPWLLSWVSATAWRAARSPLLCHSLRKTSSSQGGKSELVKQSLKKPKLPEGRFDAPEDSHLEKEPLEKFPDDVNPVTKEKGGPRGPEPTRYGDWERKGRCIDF
Target,log2 fold change [1],log2 fold change (volasertib),log2 fold change [2],log2 fold change (epoxomicin),log2 fold change [3],log2 fold change [4],log2 fold change [5],log2 fold change (rosiglitazone),log2 fold change [6],log2 fold change [7]
RECQL (UniProt P46063),-0.032 (inactive),-0.014 (inactive),0.002 (inactive),0 (inactive),0.009 (inactive),-0.021 (inactive),0.016 (inactive),0.032 (inactive),-0.076 (inactive),0.058 (inactive)
SHROOM2 (UniProt Q13796),0.027 (inactive),0.068 (inactive),-0.243 (inactive),-0.136 (inactive),-0.203 (inactive),-0.072 (inactive),-0.021 (inactive),0.058 (inactive),-0.103 (inactive),-0.094 (inactive)
SLC1A5 (UniProt Q15758),0.095 (inactive),0.027 (inactive),-0.043 (inactive),-0.001 (inactive),0.042 (inactive),-0.014 (inactive),-0.02 (inactive),-0.009 (inactive),-0.114 (inactive),0.226 (active)
RNF187 (UniProt Q5TA31),0.155 (inactive),0.074 (inactive),0.061 (inactive),0.15 (inactive),-0.061 (inactive),0.002 (inactive),0.24 (inactive),0.004 (inactive),-0.104 (inactive),-0.073 (inactive)
SLC19A1 (UniProt P41440),0.08 (inactive),0.078 (inactive),-0.062 (inactive),0.087 (inactive),0.019 (inactive),-0.047 (inactive),0.003 (inactive),0.019 (inactive),-0.109 (inactive),0.172 (inactive)
RNF2 (UniProt Q99496),-0.045 (inactive),-0.169 (inactive),-0.307 (active),0.168 (inactive),0.1 (inactive),0.012 (inactive),0.007 (inactive),0.036 (inactive),0.063 (inactive),-0.03 (inactive)
RALA (UniProt P11233),0.084 (inactive),0.025 (inactive),-0.044 (inactive),-0.054 (inactive),0.021 (inactive),0.029 (inactive),-0.029 (inactive),-0.021 (inactive),-0.115 (inactive),0.434 (active)
RDH11 (UniProt Q8TC12),-0.213 (inactive),-0.543 (active),0.015 (inactive),0.045 (inactive),-0.024 (inactive),-0.072 (inactive),0.037 (inactive),-0.041 (inactive),0.027 (inactive),-0.466 (active)
SEC31A (UniProt O94979),-0.035 (inactive),-0.354 (active),0.021 (inactive),0.034 (inactive),-0.044 (inactive),0.018 (inactive),0.046 (inactive),0.018 (inactive),0.051 (inactive),-0.11 (inactive)
RNPEP (UniProt Q9H4A4),0.015 (inactive),-0.303 (active),0.078 (inactive),0.042 (inactive),-0.074 (inactive),-0.09 (inactive),0.034 (inactive),0.077 (inactive),-0.036 (inactive),-0.119 (inactive)
RPL31 (UniProt P62899),0.212 (inactive),0.457 (inactive),0.01 (inactive),-0.238 (inactive),0.036 (inactive),0.216 (inactive),-0.108 (inactive),-0.124 (inactive),0.251 (inactive),0.259 (inactive)
RB1CC1 (UniProt Q8TDY2),0.051 (inactive),-0.022 (inactive),-0.086 (inactive),0.063 (inactive),-0.118 (inactive),-0.07 (inactive),-0.077 (inactive),0.01 (inactive),0.047 (inactive),-0.116 (inactive)
SDHAF2 (UniProt Q9NX18),0.089 (inactive),0.093 (inactive),-0.081 (inactive),-0.057 (inactive),0.053 (inactive),0.06 (inactive),-0.004 (inactive),0.02 (inactive),0.037 (inactive),0.045 (inactive)
SCPEP1 (UniProt Q9HB40),-0.608 (active),-1.44 (active),-0.022 (inactive),0.044 (inactive),0.011 (inactive),-0.095 (inactive),-0.001 (inactive),0.019 (inactive),0.019 (inactive),-0.846 (active)
RAB3IL1 (UniProt E9PK89),-0.012 (inactive),-0.137 (inactive),0.25 (inactive),0.109 (inactive),-0.138 (inactive),-0.555 (active),0.035 (inactive),0.017 (inactive),–,-0.342 (inactive)
RMC1 (UniProt Q96DM3),-0.192 (inactive),-0.416 (active),0.095 (inactive),-0.025 (inactive),-0.041 (inactive),0.042 (inactive),-0.023 (inactive),0.005 (inactive),-0.039 (inactive),-0.146 (inactive)
SACM1L (UniProt Q9NTJ5),-0.193 (inactive),-0.534 (active),-0.001 (inactive),0.019 (inactive),0.029 (inactive),-0.019 (inactive),0.033 (inactive),0.021 (inactive),-0.076 (inactive),0.031 (inactive)
SCAMP2 (UniProt H3BUB6),-0.015 (inactive),-0.006 (inactive),-0.092 (inactive),-0.157 (inactive),-0.058 (inactive),–,-0.201 (inactive),-0.034 (inactive),0.064 (inactive),–
SAMSN1 isoform 3 (UniProt Q9NSI8),-0.069 (inactive),-0.153 (inactive),0.026 (inactive),0.018 (inactive),-0.02 (inactive),-0.065 (inactive),0.017 (inactive),0.067 (inactive),0 (inactive),-0.253 (active)
RAB9A (UniProt P51151),-0.061 (inactive),-0.024 (inactive),-0.001 (inactive),0.064 (inactive),-0.003 (inactive),0.004 (inactive),0.034 (inactive),0 (inactive),-0.034 (inactive),-0.252 (active)
SDHC (UniProt Q99643),0.042 (inactive),0.036 (inactive),-0.1 (inactive),0.205 (inactive),0.018 (inactive),0 (inactive),0.264 (inactive),0.064 (inactive),-0.068 (inactive),0.023 (inactive)
RCOR3 isoform 3 (UniProt Q9P2K3),0.005 (inactive),-0.068 (inactive),-0.078 (inactive),–,-0.074 (inactive),-0.294 (inactive),0.038 (inactive),0.037 (inactive),0.02 (inactive),-0.011 (inactive)
RNF220 (UniProt Q5VTB9),-0.047 (inactive),-0.114 (inactive),0.085 (inactive),-0.021 (inactive),-0.045 (inactive),-0.043 (inactive),-0.03 (inactive),0.002 (inactive),-0.045 (inactive),0.003 (inactive)
SLC18B1 (UniProt Q6NT16),0.031 (inactive),-0.114 (inactive),-0.034 (inactive),0.022 (inactive),0.068 (inactive),-0.005 (inactive),-0.134 (inactive),-0.044 (inactive),-0.035 (inactive),-0.592 (active)
ROMO1 (UniProt P60602),0.033 (inactive),0.01 (inactive),-0.06 (inactive),-0.178 (inactive),0.024 (inactive),-0.023 (inactive),–,-0.023 (inactive),0.125 (inactive),0.049 (inactive)
SDHAF4 (UniProt Q5VUM1),0.013 (inactive),0.075 (inactive),-0.045 (inactive),-0.066 (inactive),0.162 (inactive),–,–,0.048 (inactive),-0.014 (inactive),–
RELA (UniProt Q04206),-0.063 (inactive),-0.263 (active),0.013 (inactive),0.025 (inactive),0.027 (inactive),-0.043 (inactive),-0.019 (inactive),0.039 (inactive),-0.009 (inactive),-0.011 (inactive)
SEPTIN5 (UniProt Q99719),0.03 (inactive),0.047 (inactive),-0.003 (inactive),-0.025 (inactive),0.016 (inactive),-0.052 (inactive),-0.019 (inactive),0.032 (inactive),-0.09 (inactive),-0.009 (inactive)
